Test results as given in PubChem BioAssay AID588345 (Broad Institute, 2011).
The whole screen tested about 1,300 compounds, of which about 850 (65%) were called active. Another 1% or so got no clear call; they are omitted. How the calls were made is not given here. The set was probably picked from earlier hits. Not all results are given here. Potency and affinity values are given separately.

Biological target: Dual specificity tyrosine-phosphorylation-regulated kinase 1A (Rattus norvegicus) (UniProt Q63470)
Assay: Dyrk1A enzyme activity inhibition – biochemical, cherry-pick, plate reader, 2124-01, dose response (AID 588345)
Settings: Dyrk1A kinase biochemical assay; series mostly up to 12 µM; activity change, negative = inhibition: at the top concentration

Activity change, negative = inhibition, inactive:
CC(=O)c1nc2ccccc2n1S(=O)(=O)c1ccc(Cl)cc1 4.3%
O=C(Nc1cccnc1)c1scc2c1OCCO2 -3.85%
COc1cccc(C(=O)Nc2ccc(F)c(F)c2F)c1 -14%
Cc1cc(C(=O)CSc2nn(-c3ccccc3)c(=S)s2)c(C)n1Cc1ccco1 0.28%
Cc1cc([N+](=O)[O-])nn1Cc1ccccc1F 10.6%
CN1CCN(CCNC(=O)c2cc3c(=O)n(C)c4ccccc4c3n2C)CC1 13.7%
CC1CCC(NC(=O)c2cc(S(=O)(=O)N3CCCCC3)c[nH]2)CC1 (stereo not drawn) -4.92%
CN(C)CCNC(=O)c1cc2c(=O)n(C)c3ccccc3c2n1C -2.03%
O=c1cc[nH]c2c1ccc1cccnc12 -34.5%
COc1ccc2[nH]c(C)c(CCN(Cc3cccs3)C(=S)Nc3ccccc3OC)c2c1 -2.48%
CN1CCc2c(sc3nc(NN)n(-c4ccc(Cl)cc4)c(=O)c23)C1 -1.13%
O=C(N/N=C/c1ccccn1)c1cc(-c2ccccc2Cl)n[nH]1 -32.5%
CN(C)CCNC(=O)c1cc2c(s1)-c1ccccc1OC2 -11.7%
O=C(COc1ccccc1)Nc1cccc(-c2nn[nH]n2)c1 -0.144%
O=C(Nc1cccc(-c2cn3cccnc3n2)c1)c1ccc(Br)o1 -35.3%
COc1cc(C(C)=O)ccc1Oc1ncnc2c1cnn2-c1ccccc1 2.65%
c1ccc2c(c1)Nc1ccncc1S2 -73.4%
COc1ccc(-c2csc3ncnc(Sc4nnnn4C)c23)cc1 3.58%
Cc1ccc2oc(=O)c3cnn(CC(=O)NC4CCCCC4C)c3c2c1 (stereo not drawn) 5.08%
N=C1S/C(=C\c2ccc(O)cc2)C(=O)N1c1ccc(F)cc1 -8.53%
O=C(NC(Nc1nc2ccc([N+](=O)[O-])cc2s1)(C(F)(F)F)C(F)(F)F)c1ccccc1 15.1%
O=C(Nc1nc2ccccc2s1)c1ccc(OCC2CCCO2)cc1 (stereo not drawn) -8.24%
C=CCn1c(SCC(=O)Nc2nc3ccccc3s2)nc(O)c(CC)c1=O -7.59%
Cn1c(=O)c2c(nc(NCc3ccco3)n2CC(O)COc2ccccc2)n(C)c1=O (stereo not drawn) 10.4%
CC(C)NS(=O)(=O)c1ccc(OCC(=O)N(C)Cc2ccccc2)cc1 8.65%
COc1ccc(NC(=O)N(C)C[C@H]2Oc3ccc(NC(=O)CCN4CCOCC4)cc3C(=O)N([C@H](C)CO)C[C@@H]2C)cc1 -2.3%
CC[C@@](C)(NS(=O)(=O)OCC(Cl)(Cl)Cl)c1ccccc1 -6.36%
O=C1C2C(c3ccccc3)CC=CC2[C@H](c2ccoc2)N1Cc1ccccc1 (stereo partly drawn) -3.28%
CCN1CCN(c2nc(Nc3cccc(C)c3)nc(N)c2[N+](=O)[O-])CC1 7.23%
Nc1nc(NCCCN2CCOCC2)nc(Nc2ccccc2)c1[N+](=O)[O-] 13.6%
O=C(c1ccc(Cl)c(Cl)c1)N1CCC(=O)N(C(COCc2cccc(C(F)(F)F)c2)Cc2ccccc2)CC1 (stereo not drawn) 0.743%
O=c1c2ccccc2nnn1CSc1nnc(-c2ccc3c(c2)OCO3)o1 -18.6%
O=C(O)c1ccc(-n2cc(-c3cc4ccccc4oc3=O)[nH]c2=S)cc1 -81.2%
COc1cccc(/C=C2\Oc3ccc(O)cc3C2=O)c1O -2.86%
Oc1ccc(-c2[nH]ncc2-c2nc3ccccc3s2)c(O)c1 -0.073%
CNc1nc2c(N)ncnc2n1[C@H]1O[C@@H](CO)[C@H](O)[C@@H]1O 7.57%
Nc1nc(SCc2ccc([N+](=O)[O-])cc2)c2ncn(C3OC(CO)C(O)C3O)c2n1 (stereo not drawn) 12.1%
CCC1COCCS(=O)(=O)N1Cc1ccccc1 (stereo not drawn) 16.5%
Oc1ccc2c(ccc3[nH]cnc32)c1 -2.1%
COC(=O)NNC(=O)COc1ccc(Cl)cc1 -0.602%
NNc1nccc(Nc2ccccc2C(=O)O)n1 -81.3%
COc1nc(C)ccc1-c1noc(-c2ccccn2)n1 -4.21%
O=C(Cn1cc(COc2ccccc2C(F)(F)F)nn1)c1ccc(O)cc1 -13.4%
Fc1ccccc1/C=N/Nc1ncnc2nc[nH]c12 11.1%
Cc1ccsc1/C=N/Nc1ncnc2nc[nH]c12 -0.099%
CCCCNC(=S)Nc1ccc2cn[nH]c2c1 -0.332%
O=C1C=CC(O)(c2cc(=O)c3c(O)cc(O)cc3o2)C=C1 -5.93%
O=c1c2c(O)cc(O)cc2oc2c(O)ccc(O[C@H]3O[C@@H](CO)[C@H](O)[C@@H](O)[C@@H]3O)c12 13.6%
CS(=O)(=O)Nc1ccc(-c2ccc(/C=C3\SC(N)=NC3=O)o2)cc1 -4.55%
CSc1nc(SCC(=O)NCc2ccco2)c2c3c(sc2n1)CN(C)CC3 -30.4%
CC(C)Oc1ccc(C(CC(=O)NCc2ccco2)c2ccccc2)cc1 (stereo not drawn) 6.23%
COc1ccc2c(Cl)c(C(N)=O)sc2c1 0.271%
COc1ccc2c(c1)[nH]c1c(Cl)ncnc12 5.9%
CCOC(=O)c1ccc(NC(=S)Nc2ccc(Br)cc2N)cc1 -4.3%
COc1ccc(-n2ccc(-c3nn(-c4cccc(C(F)(F)F)c4)ccc3=O)n2)cc1 4.68%
Cc1ccc(/C=c2\sc3n(c2=O)CN(c2ccc(Br)cc2)CN=3)o1 -30.4%
O=C(O)c1ccc2c(c1)S(=O)(=O)c1cc(Cl)ccc1C2=O 6.12%
CCCCn1c(NCCO)nc2ccccc21 -2.66%
Clc1ccc2[nH]c3c(c2c1)CCc1cn[nH]c1-3 -37.9%
Cc1ccccc1/C=N/Nc1ncnc2nc[nH]c12 -20.2%
CC(=O)c1ccc(NC(=S)Nc2ccc3cn[nH]c3c2)cc1 -17.4%
COc1ccc(N=Nc2c(C)n[nH]c2C)cc1 4.04%
N#CCC(N)=C(C#N)C#N -1.58%
CC1OC(OCC2OC(Oc3c(-c4ccc(O)cc4)oc4cc(O)cc(O)c4c3=O)C(O)C(O)C2O)C(O)C(O)C1O (stereo not drawn) -20%
CCCCn1c(N2CCC(Cc3ccccc3)CC2)nc2c1c(=O)[nH]c(=O)n2C -5.72%
Cc1cccc(OCC(=O)Nc2nc3ccc([N+](=O)[O-])cc3s2)c1 5.01%
COc1ccc(-c2ccc(=O)n(Cc3cccc([N+](=O)[O-])c3)n2)cc1 -43.7%
CC1(C)Nc2ccc(O)cc2-c2c1ssc2=S -1.72%
CCC(C)CCN1C(Nc2ccccc2)=NC[C@@H]1Cc1ccccc1 (stereo partly drawn) -7.86%
COc1ccc(N2C(=O)C3CCCN3C2c2cc(OC)c(OC)c(OC)c2)cc1 (stereo not drawn) 1.89%
CCOC(=O)C1CCCN(c2c(NCCCN3CCCC(C)C3)c(=O)c2=O)C1 (stereo not drawn) -0.476%
CCCOc1ccc(/C=N/NC(=O)CN2CCCCC2)cc1 -2.8%
COc1ccc(/C=C2\SC(N3CCc4ccccc4C3)=NC2=O)cc1 -31.4%
Cc1cccc(NC(=S)NN2CCN(C)CC2)c1 -6.09%
O=C1[C@H]2[C@H](C=CC[C@H]2C(=O)N2CCOCC2)CCN1Cc1ccccc1 5.23%
CCOC(=O)C1CCCN(c2c(NCCN(C)Cc3ccccc3)c(=O)c2=O)C1 (stereo not drawn) -7.74%
COCCN=C1N[C@@H](c2cccc(C(F)(F)F)c2)C(C(=O)OC)=C(C)N1Cc1ccccc1 -0.582%
O=C1OCc2cccc3cccc1c23 4.49%
Nc1ncnc(N)c1N=Nc1ccccc1 10.3%
CCOC(=O)C1=C(C)OC(N)=C(C#N)C1c1ccc(O)c(OC)c1 (stereo not drawn) 7.18%
CCN(CC)c1ccc(/C=C2\C(=O)c3ccc(C(=O)O)cc3C2=O)cc1 4.65%
O=c1[nH]c(=S)[nH]c2sccc12 -5.08%
O=C(COC(=O)c1cccs1)c1ccc2ccccc2c1 -4.36%
CCc1ccccc1NC(=O)C1CCCN(S(=O)(=O)c2ccc3c(c2)CC(C)N3C(C)=O)C1 (stereo not drawn) -3.11%
CCOC(=O)C(Cc1ccc(O)cc1)NC(=O)CCc1c[nH]c2ccccc12 (stereo not drawn) 0.971%
CC(C)(C)[C@H]1C=C(C(=O)N2CCN(Cc3ccccc3)CC2)O[C@@H](OCCCCO)C1 0.688%
COc1ccccc1NC(=S)N/N=C/c1ccc(O)cc1 -0.12%
COc1ccc2c(Cl)c(C(=O)N/N=C/c3cccnc3)sc2c1 7.43%
Cc1ccc(CN2CCN(c3ncccn3)CC2)o1 -2.31%
O=C1CCN(CCCc2ccccc2)CCN1[C@H](CO)c1ccccc1 5.58%
Oc1ccc(-c2nc3ncccn3c2Nc2ccc3c(c2)OCO3)cc1 0.488%
O=[N+]([O-])c1ccc(O)c(C=NNc2ccc(S(=O)(=O)O)cc2)c1 2.14%
Cc1cccc2nc(-c3cccc(NC(=O)c4ccc(Cl)cc4)c3)cn12 -7.42%
COc1ccc2c(c1)OC[C@H]1[C@H]2N2C(=O)CN(CC3CCCO3)C(=O)[C@@]2(C)[C@H]1c1ccccc1 (stereo partly drawn) 15.3%
COc1ccccc1-c1sc2ccccc2c1C#Cc1ccc(N(C)C)cc1 11.4%
O=C(O)c1cc(N/N=C/c2c(O)ccc3ccccc23)ccc1Cl -0.869%
COc1cccc(-c2noc(N)c2C#N)c1 4.6%
N#Cc1c2ccc(O)cc2n2ccccc12 -4.28%
COc1ccc2c(c1)CCc1cn3nc(C)cc3nc1-2 -83.2%
COc1ccc2c(c1)CCc1cc(C(=O)O)sc1-2 -18.2%
COC(=O)c1sc2cnccc2c1N -37.3%
COc1ccc(OC)c(C2=Nn3c(nnc3-c3ccco3)SC2)c1 10.8%
Brc1ccccc1C1=Nn2c(nnc2-c2ccccc2)SC1 -4.23%
CCOC(=O)C1CCCN(c2c(N3CCN(C4CCCCC4)CC3)c(=O)c2=O)C1 (stereo not drawn) -3.65%
CC(C)Oc1ccc(C2CNC(=O)C2)cc1 (stereo not drawn) 5.01%
COC(=O)c1[nH]c2cc(OC)ccc2c1N -3.32%
COC(=O)c1c(-c2ccc(S(C)(=O)=O)cc2)sc2ccc(OC)cc12 3.56%
Cc1ccc2c(c1)N(CC(=O)NC1CCCCC1)C(=O)c1cccnc1O2 5.4%
CCCCN(CC)CCCNC(=O)c1cc2cc3ccc(OC)cc3nc2o1 14%
COc1ccc2cc3cc(C(=O)NCCCN4CCC(C)CC4)oc3nc2c1 -21.4%
CCN1CCN(CCCNC(=O)c2cc3cc4ccc(OC)cc4nc3o2)CC1 -30.7%
COc1cccc(Cn2nnc(C(=O)NCCc3ccc(Cl)cc3)c2N)c1 4.5%
COCCNC(=O)c1cc2cc3ccc(OC)cc3nc2o1 -36.9%
